“And” between values parts separate entries of the source, which are not always exact repeats. Identical values can stand only once. The source made the active and inactive calls. How the source made its calls: active means hit-call score of the fitted dose curve at least 0.9, where 1 is the maximum; inactive means score below 0.9.
Columns and labels:
[1] = ATG_E_Box_CIS: Attagene CIS-FACTORIAL HepG2 Assay for human Enhancer Box (E-box) (AID 2282936); conditions: HepG2 E-box cis-reporter transcription, actives raise or lower the signal
Outline: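 Transiently transfected HepG2, endogenous TF-driven reporters, 24 h dosing. Readout: RT-PCR plus capillary electrophoresis of fluorescent reporter fragments. Gain or loss of signal fitted bidirectionally against DMSO baseline.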

[2] = ATG_M_61_CIS: Attagene CIS-FACTORIAL HepG2 Assay for M61 Transcription Factor (Internal Marker) (AID 2282937); conditions: HepG2 Attagene CIS-FACTORIAL M61 internal marker reporter; actives raise or lower the signal
Outline: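 Transfect HepG2 with MRTUs; dose 24 h; isolate RNA; reverse-transcribe with DNase I treatment; PCR-amplify, FAM-label and cut with HpaI for 2 h at 37 C; resolve by CE. Bidirectional fitting against DMSO.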

[3] = ATG_EGR_CIS: Attagene CIS-FACTORIAL HepG2 Assay for human Early Growth Response 1 (EGR1) (AID 2282938); conditions: HepG2 Attagene CIS-FACTORIAL EGR reporter mRNA; actives raise or lower the signal
Outline: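 After a 24 h treatment of transiently transfected HepG2 cells, total RNA was reverse-transcribed and reporter sequences PCR-amplified, labelled and run on capillary electrophoresis. Reporters sit under cis-regulatory promoters sensing endogenous factors.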

[4] = ATG_M_19_CIS: Attagene CIS-FACTORIAL HepG2 Assay for M19 Transcription Factor (Internal Marker) (AID 2282939); conditions: HepG2 Attagene CIS-FACTORIAL M19 internal marker reporter; actives raise or lower the signal
Outline: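 In this multiplexed cell assay, transiently transfected HepG2 reporter units report endogenous transcription-factor activity; after 24 hours of treatment, labelled reporter cDNA fragments are quantified by capillary electrophoresis and fitted bidirectionally against DMSO.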

[5] = ATG_ERE_CIS: Attagene CIS-FACTORIAL HepG2 Assay for Estrogen Response Element (ERE) (AID 2282940); conditions: HepG2 ERE cis-reporter, Attagene RNA transcript; actives raise or lower the signal
Outline: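 Measuring endogenous transcription factor output, the assay doses transfected HepG2 cells for 24 hours and quantifies reporter transcripts by fluorescent RT-PCR and capillary electrophoresis, with DMSO as baseline.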

[6] = ATG_Ets_CIS: Attagene CIS-FACTORIAL HepG2 Assay for human Erythroblast Transformation Specific (ETS) (AID 2282941); conditions: HepG2 ETS cis-reporter transcription, actives raise or lower the signal
Outline: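 Endogenous transcription factor activity read as reporter mRNA via RT-PCR and capillary electrophoresis, with gain or loss fitted bidirectionally against DMSO. Human HepG2 liver cells, transiently transfected CIS reporter constructs, 24 h exposure.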

[7] = ATG_FoxO_CIS: Attagene CIS-FACTORIAL HepG2 Assay for human Forkhead box O (FoxO) (AID 2282943); conditions: HepG2 Attagene cis-reporter, FoxO element, mRNA; actives raise or lower the signal
Outline: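 HepG2 cells transiently transfected with cis-element-driven reporter units report endogenous FoxO activity. After 24 h chemical exposure, reporter mRNA quantified by RT-PCR, fluorescent labeling, HpaI digestion and capillary electrophoresis; bidirectional fit versus DMSO.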

[8] = ATG_GATA_CIS: Attagene CIS-FACTORIAL HepG2 Assay for human GATA Binding Protein (AID 2282944); conditions: HepG2 GATA cis-element reporter, Attagene multiplex mRNA; actives raise or lower the signal
Outline: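 Measures endogenous transcription factor-driven reporter mRNA in HepG2 cells transiently carrying cis-regulated constructs. 24 h dosing; RNA via oligo(dT) reverse transcription, PCR, HpaI digestion, capillary electrophoresis; fitted relative to DMSO.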

[9] = ATG_GLI_CIS: Attagene CIS-FACTORIAL HepG2 Assay for human Zinc Finger Protein GLI1 (AID 2282945); conditions: HepG2, Attagene cis-factorial reporter mRNA, GLI element; actives raise or lower the signal
Outline: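 Transiently transfected HepG2 cells report endogenous transcription factor activity via cis-element-driven reporter units. After 24 h compound exposure, reporter mRNA was measured by RT-PCR with capillary electrophoresis; bidirectional fitting against DMSO baseline.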

SMILES	outcome [1]	outcome [2]	outcome [3]	outcome [4]	outcome [5]	outcome [6]	outcome [7]	outcome [8]	outcome [9]	AC50 [5]
FC(F)(F)C(F)(C(F)(F)F)C(F)(F)C(F)(F)CC1CO1 (centres undefined)	inactive	inactive	inactive	inactive	inactive	inactive	inactive	inactive	inactive	
c1nc[nH]n1	inactive	inactive	inactive	inactive		inactive	inactive	inactive	inactive	29 µM (active)
[N-]=[N+]=[N-]	inactive	inactive	inactive	inactive	inactive	inactive	inactive	inactive	inactive	
CCOP(=S)(OCC)SCS(=O)(=O)CC	inactive	inactive	inactive	inactive	inactive	inactive	inactive	inactive	inactive	
CCOP(=S)(NC(C)C)Oc1ccccc1C(=O)OC(C)C (centres undefined)	inactive	inactive	inactive	inactive		inactive	inactive	inactive	inactive	11.3 µM (active)
COC(=O)C(F)(F)C(F)(F)OC(F)(C(F)(F)F)C(F)(F)OC(F)=C(F)F (centres undefined)	inactive	inactive	inactive	inactive		inactive	inactive	inactive	inactive	303 nM (active) and 563 nM (active) and 514 nM (active)
NNC(N)=S	inactive	inactive	inactive	inactive	inactive	inactive	inactive	inactive	inactive	
CC(O)C#N (centres undefined)	inactive	inactive	inactive	inactive	inactive	inactive	inactive	inactive	inactive	
c1ccc(OP(Oc2ccccc2)Oc2ccccc2)cc1	inactive	inactive	inactive	inactive		inactive	inactive	inactive	inactive	72.9 µM (active)
c1ccc2c(c1)Nc1ccccc1S2	inactive	inactive	inactive	inactive		inactive	inactive	inactive	inactive	16.2 µM (active)
Oc1ccc(I)cc1	inactive	inactive	inactive	inactive		inactive	inactive	inactive	inactive	23.7 µM (active)
COCCOCCO	inactive	inactive	inactive	inactive	inactive	inactive	inactive	inactive	inactive	
O=P1(N(CCCl)CCCl)NCCCO1 (centres undefined)	inactive	inactive	inactive	inactive		inactive	inactive	inactive	inactive	3.3 µM (active)
CC(Cl)CN(C)C (centres undefined)	inactive	inactive	inactive	inactive	inactive	inactive	inactive	inactive	inactive	
Nc1ccc(Cl)cc1	inactive	inactive	inactive	inactive	inactive	inactive	inactive	inactive	inactive	
Cc1ccc(C(=O)Cl)cc1	inactive	inactive	inactive	inactive	inactive	inactive	inactive	inactive	inactive	

From PubChem BioAssay (EPA / NIEHS)
